A short description of assay [1]: Nuclear factor erythroid 2-related factor 2/antioxidant responsive element (Nrf2/ARE) small molecule agonists: qHTS cell viability counter screen in human keratinocytes (AID 1919968; active = well fitted curve in the direction sought with a large enough effect in the repeat runs; an effect the other way counts as inactive or inconclusive; note: nearly all actives have a fitted effect of over 55% in size). An outline of the steps: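 Fluorescence read-out from CellTiter-Fluor after 1 h at 37 C. Wells held HaCaT-derived ARE-luciferase reporter cells (1,500/well) treated 23 h with DMSO-dissolved compounds. Run in the same wells as the luciferase agonist read.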

Assay [2] can be described thus: Nuclear factor erythroid 2-related factor 2/antioxidant responsive element (Nrf2/ARE) small molecule agonists: luciferase reporter gene qHTS assay in human keratinocytes (AID 1919969). Note: nearly all actives have a fitted effect of over 35% in size.
Assay [3] has as its target Gonadotropin-releasing hormone receptor (Homo sapiens) (UniProt P30968). The experiment in a line: Human gonadotropin-releasing hormone receptor (GnRHR) small molecule agonists, calcium flux assay in GnRHR-HEK293 cells (AID 1920063). Note: nearly all actives have a fitted effect of over 35% in size. The gist of the method:
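Calcium-dye fluorescence, Ex/Em=480/540, recorded every 1 sec over 3 min after compound addition to GnRHR-HEK293 cells. Cells had been seeded 18 hours earlier and dye-loaded for 1 hour at 37 C. Fifteen concentrations, triplicates.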

Assay [4] addresses KiSS-1 receptor (Homo sapiens) (UniProt Q969F8). The assay can be described thus: Human kisspeptin (KISS1R) small molecule agonists, calcium flux assay in KISS1R-HEK293 cells (AID 1920064; active = well fitted curve in the direction sought with a large enough effect in the repeat runs; an effect the other way counts as inactive or inconclusive). An outline of the steps:
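Calcium flux read-out: kinetic fluorescence at Ex/Em=480/540, 1 s intervals over 3 min, after pin-tool compound addition to dye-loaded KISS1R-HEK293 cells. Fifteen concentrations, triplicates.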

A short description of assay [5]: G protein-coupled receptor (GPCR) small molecule agonists, calcium flux assay: HEK293 wild type cell line counter screen (AID 1920065). An outline of the steps:
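Agonist mode; 18 h seeding at 37 C, 1 h dye load at 37 C; compounds pinned from DMSO, ATP as positive control; kinetic fluorescence 480/540 nm, 3 min, 1 s reads; 15 concentrations, triplicate.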

A short description of assay [6]: p53 small molecule agonists, cell-based qHTS assay with human liver microsomes (AID 1963577). An outline of the steps: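 In this qHTS, p53 response-element beta-lactamase cells receive test compound together with a microsome/NADPH activating system (0.5 mg/mL final each) and are incubated 16 h at 37 C before LiveBLAzer fluorescence detection.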
A short description of assay [7]: p53 small molecule agonists, cell-based qHTS assay with rat liver microsomes (AID 1963578). An outline of the steps: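 Agonist mode in p53RE-bla reporter cells, with compounds co-incubated 16 h at 37 C alongside 0.5 mg/mL rat liver microsomes and 0.5 mg/mL NADPH (final), followed by a 2 h LiveBLAzer detection step.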
The nature of assay [8]: p53 small molecule agonists, cell-based qHTS assay with human liver microsomes: qHTS cell viability counter screen (AID 1963579). Note: nearly all actives have a fitted effect of over 45% in size. An outline of the steps:
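Metabolically activated exposure: compounds, human liver microsomes and NADPH (0.5 mg/mL final apiece) were added to p53RE-bla cells seeded 5 h earlier, left 16 h at 37 C, and then assessed for viability by CellTiter-Glo luminescence.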

Assay [9] in a line: p53 small molecule agonists, cell-based qHTS assay with rat liver microsomes: qHTS cell viability counter screen (AID 1963580). Note: nearly all actives have a fitted effect of over 45% in size. An outline of the steps: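 Cytotoxicity counter screen: intracellular ATP measured by CellTiter-Glo luminescence in the same wells as the beta-lactamase reporter read, on HCT-116 p53RE-bla cells exposed 16 h at 37 C to compounds with rat liver microsomes and NADPH, each 0.5 mg/mL final.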

Assay [10] is described as follows: p53 small molecule agonists, cell-based qHTS assay: qHTS cell viability counter screen (AID 1963581). Note: nearly all actives have a fitted effect of over 45% in size. An outline of the steps: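 Cytotoxicity read-out: ATP-based luminescence (CellTiter-Glo, 30 min RT) measured in the same wells as the p53 reporter assay, HCT-116 p53RE-bla cells, 16 h compound exposure at 37 C.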
Assay [11] in a line: p53 small molecule agonists, cell-based qHTS assay (AID 1963582; active = well fitted activation curve with a large enough effect in the signal ratio in the repeat runs, not every such curve was filed as active; the % refers to the signal ratio). An outline of the steps: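 Fluorescence intensity read-out of a beta-lactamase reporter under a p53 response element. Cells were exposed to DMSO-dissolved compounds for 16 h at 37 C, then developed with FRET substrate for 2 h at RT.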
Assay [12] addresses 5-hydroxytryptamine receptor 2A (Homo sapiens) (UniProt P28223). The experiment in a line: 5-hydroxytryptamine receptor 2A (HTR2A) small molecule antagonists, cell-based qHTS assay (AID 1963586). Note: nearly all actives have a fitted effect of over 45% in size. An outline of the steps: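 CHO cells stably expressing human HTR2A were plated for 18 h at 37 C, then loaded with calcium dye for 1 h. Compounds were preincubated 5 min at room temperature before DOI (4 nM solution) was added. Kinetic fluorescence was read for 3 min.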

For assay [13] the target is unchanged. The experiment in a line: 5-hydroxytryptamine receptor 2A (HTR2A) small molecule agonists, cell-based qHTS assay (AID 1963587). Note: nearly all actives have a fitted effect of over 30% in size. Note: potency is the fitted concentration of half-maximal effect. The gist of the method:
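CHO cells stably expressing human HTR2A, plated 18 h, loaded with calcium dye 1 h at 37 C. Agonist mode: compounds added and intracellular calcium fluorescence recorded kinetically for 2 min at 1 sec intervals.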

The target in assay [14] is Muscarinic acetylcholine receptor M1 (Homo sapiens) (UniProt P11229). The experiment in a line: Cholinergic receptor muscarinic 1 (CHRM1) small molecule agonists, cell-based qHTS assay (AID 1963589). Note: nearly all actives have a fitted effect of over 35% in size. The gist of the method:
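Calcium flux read-out: kinetic fluorescence at 1 sec intervals after pin-tool compound addition to dye-loaded CHRM1-CHO cells (human M1). Agonist mode; 15 concentrations tested in triplicate independent runs.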

Assay [15] in a line: cAMP Responsive Elements (CRE) small molecule agonists, cell-based qHTS assay (AID 1963590). An outline of the steps: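 Beta-lactamase reporter readout: LiveBLAzer B/G FRET substrate, 2 h at room temperature, added after 3 h compound treatment of CRE-bla HEK 293T cells at 37 C/5% CO2.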
A short description of assay [16]: cAMP Responsive Elements (CRE) small molecule antagonists, cell-based qHTS assay (AID 1963591; active = well fitted inhibition curve with a large enough effect in the signal ratio in the repeat runs, not every such curve was filed as active; the % refers to the signal ratio). The gist of the method:
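HEK293T CRE-bla; 18 h preincubation; compound pin-transfer; NKH477 0.25 uM final, 3 h, 37 C; LiveBLAzer FRET substrate 2 h RT.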

Assay [17] concerns the target Beta-2 adrenergic receptor (Homo sapiens) (UniProt P07550). The experiment in a line: Adrenergic beta2 receptor (ADRB2) small molecule antagonists, cell-based qHTS assay (AID 1963592). Note: series mostly up to about 92 µM; nearly all actives have a fitted effect of over 50% in size. The gist of the method:
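Assay format: CHO-ADRB2 cells, 18-20hr seeding at 37C/5% CO2, then compound plus 1nM isoproterenol agonist mix for 0.5hr RT. Homogeneous time-resolved fluorescence cAMP detection after 1hr, expressed as 665/615 nm ratio.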

In assay [18] the target is D(2) dopamine receptor (Homo sapiens) (UniProt P14416). The experiment in a line: Dopamine D2 receptor (DRD2) small molecule agonists, cell-based qHTS assay (AID 1963594). Note: nearly all actives have a fitted effect of over 35% in size. Note: potency is the fitted concentration of half-maximal effect. An outline of the steps:
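HEK293 cells stably expressing human DRD2, pre-treated with PDE inhibitor Ro20-1724 (0.1 mM final) and compound 10 min at room temperature, then stimulated with NKH477 (200nM […]) for 30 min. cAMP read by HTRF (665/620 nm).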

Assay [19] shares this target. The experiment in a line: Dopamine D2 receptor (DRD2) small molecule antagonists, cell-based qHTS assay (AID 1963595; active = well fitted inhibition curve with a large enough effect in the signal ratio in the repeat runs, with a control signal flat; the % refers to the signal ratio). An outline of the steps:
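Stable D2 receptor HEK293 line, 24 h after seeding. Compound preincubated 10 min, then quinpirole (12 nM) with forskolin analogue NKH477 (200 nM), 30 min, room temperature. Detection by time-resolved FRET of cAMP.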

The target of assay [20] is Muscarinic acetylcholine receptor M1 (Homo sapiens) (UniProt P11229). The experiment in a line: Cholinergic receptor muscarinic 1 (CHRM1) small molecule antagonists, cell-based qHTS assay (AID 1963588). Note: nearly all actives have a fitted effect of over 40% in size. An outline of the steps:
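Compounds were tested at 15 concentrations in three independent runs. Dye-loaded CHRM1-CHO cells were exposed 5 min at room temperature before stimulation by acetylcholine added at 50nM. Intracellular calcium was read kinetically on FDSS for 3 min.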

Values without a mark were called inactive. Results filed as inconclusive are left out. The source made the active and inactive calls. Unless noted, calls come from the whole dose curve.

Here are results for 7 compounds from PubChem BioAssay (Tox21).

Chain of Gonadotropin-releasing hormone receptor (Homo sapiens) (P30968 whole entry, looked up): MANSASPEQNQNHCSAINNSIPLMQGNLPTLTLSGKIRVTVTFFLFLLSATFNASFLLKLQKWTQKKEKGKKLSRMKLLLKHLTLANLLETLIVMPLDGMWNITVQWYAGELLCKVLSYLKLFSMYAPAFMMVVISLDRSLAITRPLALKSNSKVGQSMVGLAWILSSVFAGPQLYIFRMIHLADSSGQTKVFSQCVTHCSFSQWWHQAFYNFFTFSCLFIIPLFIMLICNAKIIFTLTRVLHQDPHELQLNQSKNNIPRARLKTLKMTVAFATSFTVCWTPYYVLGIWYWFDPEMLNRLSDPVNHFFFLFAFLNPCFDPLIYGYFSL
Chain of D(2) dopamine receptor (Homo sapiens) (P14416 whole entry, looked up): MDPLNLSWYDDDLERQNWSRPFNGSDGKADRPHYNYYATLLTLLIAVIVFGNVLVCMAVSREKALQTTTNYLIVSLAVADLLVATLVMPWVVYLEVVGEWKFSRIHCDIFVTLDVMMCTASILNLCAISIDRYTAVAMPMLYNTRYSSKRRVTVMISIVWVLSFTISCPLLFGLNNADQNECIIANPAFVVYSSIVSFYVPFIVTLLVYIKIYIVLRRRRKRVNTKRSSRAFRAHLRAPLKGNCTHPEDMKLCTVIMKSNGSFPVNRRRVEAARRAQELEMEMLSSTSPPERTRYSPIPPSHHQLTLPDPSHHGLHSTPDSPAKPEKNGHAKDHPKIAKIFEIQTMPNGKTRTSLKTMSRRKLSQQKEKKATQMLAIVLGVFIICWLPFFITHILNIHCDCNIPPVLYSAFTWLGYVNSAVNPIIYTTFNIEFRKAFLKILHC
Chain of Muscarinic acetylcholine receptor M1 (Homo sapiens) (P11229 whole entry, looked up): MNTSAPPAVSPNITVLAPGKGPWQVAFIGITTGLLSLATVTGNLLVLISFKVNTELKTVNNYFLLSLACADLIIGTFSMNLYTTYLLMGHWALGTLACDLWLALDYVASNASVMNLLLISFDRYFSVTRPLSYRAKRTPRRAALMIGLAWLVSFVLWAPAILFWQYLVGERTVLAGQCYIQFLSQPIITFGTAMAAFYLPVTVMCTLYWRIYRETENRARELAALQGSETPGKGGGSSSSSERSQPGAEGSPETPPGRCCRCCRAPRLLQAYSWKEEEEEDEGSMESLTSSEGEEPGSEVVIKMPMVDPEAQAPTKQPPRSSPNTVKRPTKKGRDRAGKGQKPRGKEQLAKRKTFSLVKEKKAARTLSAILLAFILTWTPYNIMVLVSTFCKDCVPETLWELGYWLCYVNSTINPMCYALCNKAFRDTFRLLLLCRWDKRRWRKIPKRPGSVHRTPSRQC
Chain of Beta-2 adrenergic receptor (Homo sapiens) (P07550 whole entry, looked up): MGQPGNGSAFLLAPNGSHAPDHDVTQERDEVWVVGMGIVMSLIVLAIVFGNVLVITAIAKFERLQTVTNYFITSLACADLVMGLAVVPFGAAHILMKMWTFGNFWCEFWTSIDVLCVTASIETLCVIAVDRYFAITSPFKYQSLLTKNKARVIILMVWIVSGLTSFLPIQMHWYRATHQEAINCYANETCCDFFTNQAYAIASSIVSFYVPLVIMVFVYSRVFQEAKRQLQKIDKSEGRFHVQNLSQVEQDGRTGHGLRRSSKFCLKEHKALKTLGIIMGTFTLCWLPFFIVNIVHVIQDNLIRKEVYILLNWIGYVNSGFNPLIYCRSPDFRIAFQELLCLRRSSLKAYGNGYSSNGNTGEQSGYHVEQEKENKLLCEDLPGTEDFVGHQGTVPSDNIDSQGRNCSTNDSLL
Chain of 5-hydroxytryptamine receptor 2A (Homo sapiens) (P28223 whole entry, looked up): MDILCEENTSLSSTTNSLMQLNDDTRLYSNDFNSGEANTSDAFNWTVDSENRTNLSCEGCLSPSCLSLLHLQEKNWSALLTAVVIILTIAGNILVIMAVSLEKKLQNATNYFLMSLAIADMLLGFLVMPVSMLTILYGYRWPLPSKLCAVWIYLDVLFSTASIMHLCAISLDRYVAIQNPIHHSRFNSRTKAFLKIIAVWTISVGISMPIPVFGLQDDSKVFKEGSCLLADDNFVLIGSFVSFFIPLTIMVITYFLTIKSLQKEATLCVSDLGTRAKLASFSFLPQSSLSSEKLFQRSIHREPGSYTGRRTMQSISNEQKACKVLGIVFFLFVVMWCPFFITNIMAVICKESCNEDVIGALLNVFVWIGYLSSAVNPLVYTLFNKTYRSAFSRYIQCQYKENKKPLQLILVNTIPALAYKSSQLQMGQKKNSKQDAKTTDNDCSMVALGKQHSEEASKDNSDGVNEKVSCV
Chain of KiSS-1 receptor (Homo sapiens) (Q969F8 whole entry, looked up): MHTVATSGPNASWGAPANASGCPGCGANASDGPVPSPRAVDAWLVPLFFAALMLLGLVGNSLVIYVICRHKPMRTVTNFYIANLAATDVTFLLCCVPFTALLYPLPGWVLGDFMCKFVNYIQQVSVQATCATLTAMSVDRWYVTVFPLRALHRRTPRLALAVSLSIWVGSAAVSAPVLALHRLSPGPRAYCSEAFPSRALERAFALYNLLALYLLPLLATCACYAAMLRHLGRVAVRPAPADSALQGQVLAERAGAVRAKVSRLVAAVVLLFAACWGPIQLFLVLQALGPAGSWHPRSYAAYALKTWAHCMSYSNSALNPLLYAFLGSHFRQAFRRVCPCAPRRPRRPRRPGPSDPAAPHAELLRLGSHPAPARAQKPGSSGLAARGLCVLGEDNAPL

As to `CCC1(CO)COCOC1`, the Potency result in assay [1], in assay [2], in assay [3], in assay [6], in [7] and in [8] was “inactive” throughout. For the same compound, the Potency result in [9], in assay [10], in [11], in [12], in assay [13] and in [14] was “inactive” each time. Also, the Potency entry in [15], in assay [16], in [17], in assay [18] and in assay [19] was “inactive” in each case. The outcome in [4] and in [5] was inactive.
On to `CC(C)c1ccc(C#N)cc1`, for which the Potency entry in [1], in assay [2], in assay [3], in assay [6], in assay [7] and in [8] was “inactive” each time. The Potency result in assay [9], in assay [10], in assay [11], in assay [12], in assay [13] and in [14] was “inactive” each time. The Potency entry in assay [15], in [16], in [17] and in [19] was “inactive” in each case. Also, the outcome in assay [4] and in assay [5] was inactive.
Regarding `CC(C=O)Cc1ccc(C(C)C)cc1` (stereo not drawn), the Potency result in assay [1], in assay [2], in [3], in [6], in [7] and in assay [8] was “inactive” in each case. Moreover, the Potency result in assay [9], in assay [10], in [11], in [12], in assay [13] and in assay [20] was “inactive” throughout. Further, the Potency entry in assay [15], in [16], in assay [17], in assay [18] and in [19] was “inactive” throughout. Further, the result in assay [4] and in assay [5] was inactive.
`CCCN(CCC)CCc1cccc2c1CC(=O)N2`: the Potency result in assay [1], in assay [2], in assay [3], in assay [6], in assay [7] and in [8] was “inactive” each time. Further, the Potency result in [9], in assay [10], in [11], in [12], in assay [14] and in assay [15] was “inactive” in each case. Besides, the Potency entry in [16], in [17] and in assay [19] was “inactive” each time. Further, the result in assay [4] and in assay [5] was inactive. Besides, the Potency in [13] was 16.9 µM (active); in [18], 0.0619 µM (active).
Take `CCC(C=O)CC`: the Potency entry in assay [1], in assay [2], in assay [3], in assay [6], in assay [7] and in assay [8] was “inactive” throughout. Moreover, the Potency entry in assay [9], in [10], in assay [11], in assay [12], in [13] and in [20] was “inactive” each time. Besides, the Potency entry in assay [15], in [16], in [17] and in assay [19] was “inactive” in each case. The result in assay [4] and in assay [5] was inactive.
For the compound `CCOc1ccccc1O`, the Potency entry in assay [1], in [2], in [3], in assay [6], in assay [7] and in assay [8] was “inactive” each time. Moreover, the Potency result in [9], in assay [10], in [11], in assay [12], in assay [13] and in assay [20] was “inactive” each time. The Potency result in assay [16] and in assay [17] was “inactive” throughout. Besides, the outcome in assay [4] and in [5] was inactive.
For `CCC(C(=O)OCCN(CC)CC)c1ccccc1` (stereo not drawn), the Potency entry in assay [1], in assay [2], in assay [3], in assay [6], in [7] and in [8] was “inactive” each time. Moreover, the Potency entry in [9], in assay [10], in assay [11], in assay [12], in [13] and in assay [14] was “inactive” each time. The Potency entry in [15], in assay [16], in assay [17], in [18] and in assay [19] was “inactive” throughout. For the same compound, the outcome in assay [4] and in assay [5] was inactive.
